The full data set covers some 8,800 targets. This sample favours those with a hit. About 0.5% of all pairs of compound and target were hits.
Experiments:
Test in all cases: log2 fold change, soluble protein after heating vs DMSO (PISA); higher = thermal stabilisation; K562 lysate, 10 uM; active = over 0.2 and 3.5 SD of the protein, either way, in both replicates (recomputed)
[1] = compound: C=CC(=O)N1CCC[C@@H](n2nc(-c3ccc(Oc4ccccc4)cc3)c3c(N)ncnc32)C1 [ibrutinib]
Procedure, shortened: (§1)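 Following dounce homogenisation of K562 pellets in PBS pH 7.4 with 1 mM MgCl2, crude extract at 1 mg/mL protein was incubated for 30 min with 10 μM compound. Aliquots were then heated for 3 min over 48°C-58°C and pooled, NP-40 was added to 0.5% at 4°C, and soluble protein was recovered as the supernatant at 21,000xg for 90 min. Channel-sum-equalised TMTpro 16plex LC-MS/MS quantified this protein. Each value, from duplicates, is a log-two fold change in thermal stability relative to solvent controls.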

[2] = compound: CC(=O)c1cnc2ccc(-c3cc(Cl)c(O)c(Cl)c3)nc2c1N[C@H]1CC[C@H](CN(C)C)CC1
Procedure, shortened: as §1

[3] = compound: CC(C)(C)Cn1c(N)nc2ccc(-c3[nH]c(C(C)(C)C)nc3-c3ccc(F)cc3)nc21 [ralimetinib]
Procedure, shortened: as §1

[4] = compound: CC(C)(O)CC(=O)NCCn1ccc2ncnc(Nc3ccc(Oc4cccc(C(F)(F)F)c4)c(Cl)c3)c21
Procedure, shortened: as §1

[5] = compound: CC(C)C1=C2N=C(C=C(N2N=C1)NCC3=CC=CC=C3)NCCCCCCN
Procedure, shortened: as §1

[6] = compound: CC1=C(C(CC(=O)N1)C2=CC=C(C=C2)C(F)(F)F)C(=O)NC3=C(C=C4C(=C3)C=NN4)F
Procedure, shortened: as §1

[7] = compound: CC1=C(C2=C(C=C1)C(=O)C3=CC=CC=C3N2CCCN)C
Procedure, shortened: as §1

[8] = compound: CC1=C(C=C(C=C1)NC(=O)C2=CC(=CC=C2)C(C)(C)C#N)NC3=CC4=C(C=C3)N=CN(C4=O)C
Procedure, shortened: as §1

[9] = compound: CC1=C(C=C(C=C1)NC(=O)C2=CC(=CC=C2)N(C)C)NC(=O)C3=CC=C(C=C3)O
Procedure, shortened: as §1

[10] = compound: CC1=CC=C(C=C1)SC2=C3C=C(SC3=CN=C2)C(=O)N
Procedure, shortened: as §1

Measured: log2 fold change

RDH14 (UniProt Q9HBH5)
Sequence of UniProt Q9HBH5 (Q9HBH5 whole entry, looked up): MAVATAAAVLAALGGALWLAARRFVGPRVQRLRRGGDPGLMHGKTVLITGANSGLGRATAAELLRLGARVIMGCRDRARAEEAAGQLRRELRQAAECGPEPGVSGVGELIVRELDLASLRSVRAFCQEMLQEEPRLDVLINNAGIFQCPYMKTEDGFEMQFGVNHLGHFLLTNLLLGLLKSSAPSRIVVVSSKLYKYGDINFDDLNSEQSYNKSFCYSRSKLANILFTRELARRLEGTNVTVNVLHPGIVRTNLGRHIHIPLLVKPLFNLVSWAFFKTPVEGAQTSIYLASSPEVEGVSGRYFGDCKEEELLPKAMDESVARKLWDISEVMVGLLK
inactive: [1] 0.017 | [2] 0.061 | [3] 0.072 | [4] 0.089 | [5] 0.012 | [6] -0.031 | [7] 0.053 | [8] -0.073 | [9] 0.032 | [10] -0.012

RPS18 (UniProt P62269)
inactive: [1] -0.016 | [2] 0.01 | [3] -0.006 | [4] -0.02 | [5] 0.008 | [6] -0.037 | [7] -0.1 | [8] 0 | [9] -0.006 | [10] -0.012

REEP5 (UniProt Q00765)
Sequence of UniProt Q00765 (Q00765 whole entry, looked up): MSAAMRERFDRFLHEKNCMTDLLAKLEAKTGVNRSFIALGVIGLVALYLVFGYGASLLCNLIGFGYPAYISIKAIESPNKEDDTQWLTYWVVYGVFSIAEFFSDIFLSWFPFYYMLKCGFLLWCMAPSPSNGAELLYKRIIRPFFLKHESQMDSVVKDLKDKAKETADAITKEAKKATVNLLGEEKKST
inactive: [1] 0.043 | [2] 0.004 | [3] -0.014 | [4] -0.01 | [5] -0.037 | [6] 0.017 | [7] -0.039 | [8] 0.004 | [9] -0.016 | [10] -0.042

RDX (UniProt P35241)
Sequence of UniProt P35241 (P35241 whole entry, looked up): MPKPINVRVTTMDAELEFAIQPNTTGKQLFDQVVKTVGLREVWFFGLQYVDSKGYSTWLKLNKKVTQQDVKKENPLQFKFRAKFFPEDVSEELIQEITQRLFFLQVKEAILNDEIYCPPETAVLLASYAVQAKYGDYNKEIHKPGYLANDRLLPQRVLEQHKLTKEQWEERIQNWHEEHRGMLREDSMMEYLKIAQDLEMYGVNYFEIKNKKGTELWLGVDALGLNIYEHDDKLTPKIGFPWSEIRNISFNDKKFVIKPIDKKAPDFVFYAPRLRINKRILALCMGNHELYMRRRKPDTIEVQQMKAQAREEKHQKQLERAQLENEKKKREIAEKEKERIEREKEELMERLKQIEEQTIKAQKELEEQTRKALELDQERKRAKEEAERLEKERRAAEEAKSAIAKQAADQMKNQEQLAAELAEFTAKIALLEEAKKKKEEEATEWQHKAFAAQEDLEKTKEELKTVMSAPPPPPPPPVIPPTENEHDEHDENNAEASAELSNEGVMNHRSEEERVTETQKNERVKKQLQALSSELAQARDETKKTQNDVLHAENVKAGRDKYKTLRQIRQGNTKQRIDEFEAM
inactive: [1] -0.051 | [2] 0 | [3] -0.003 | [4] 0.002 | [5] 0.012 | [6] -0.016 | [7] -0.011 | [8] -0.021 | [9] -0.002 | [10] -0.004

RNPS1 (UniProt Q15287)
inactive: [1] 0.04 | [2] 0.042 | [3] 0.007 | [4] 0.006 | [5] 0.005 | [6] 0.138 | [7] 0.003 | [8] -0.057 | [9] -0.032 | [10] -0.032

RABEPK (UniProt Q7Z6M1)
Sequence of UniProt Q7Z6M1 (Q7Z6M1 whole entry, looked up): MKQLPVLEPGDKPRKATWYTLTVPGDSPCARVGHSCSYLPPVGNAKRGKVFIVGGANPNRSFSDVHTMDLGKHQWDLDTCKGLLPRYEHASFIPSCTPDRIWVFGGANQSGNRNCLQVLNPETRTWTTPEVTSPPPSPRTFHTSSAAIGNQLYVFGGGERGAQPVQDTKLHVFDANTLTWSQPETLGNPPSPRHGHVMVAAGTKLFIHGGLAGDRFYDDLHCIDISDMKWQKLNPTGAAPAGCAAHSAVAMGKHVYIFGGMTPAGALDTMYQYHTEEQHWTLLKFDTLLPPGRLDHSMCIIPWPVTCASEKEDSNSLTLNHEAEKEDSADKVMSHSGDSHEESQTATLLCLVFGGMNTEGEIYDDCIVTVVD
inactive: [1] 0 | [2] -0.002 | [3] 0.01 | [4] -0.006 | [5] 0.018 | [6] -0.009 | [7] -0.007 | [8] 0.008 | [9] 0.001 | [10] 0

RAI14 isoform 2 (UniProt Q9P0K7)
Sequence of UniProt Q9P0K7 (Q9P0K7 whole entry, looked up): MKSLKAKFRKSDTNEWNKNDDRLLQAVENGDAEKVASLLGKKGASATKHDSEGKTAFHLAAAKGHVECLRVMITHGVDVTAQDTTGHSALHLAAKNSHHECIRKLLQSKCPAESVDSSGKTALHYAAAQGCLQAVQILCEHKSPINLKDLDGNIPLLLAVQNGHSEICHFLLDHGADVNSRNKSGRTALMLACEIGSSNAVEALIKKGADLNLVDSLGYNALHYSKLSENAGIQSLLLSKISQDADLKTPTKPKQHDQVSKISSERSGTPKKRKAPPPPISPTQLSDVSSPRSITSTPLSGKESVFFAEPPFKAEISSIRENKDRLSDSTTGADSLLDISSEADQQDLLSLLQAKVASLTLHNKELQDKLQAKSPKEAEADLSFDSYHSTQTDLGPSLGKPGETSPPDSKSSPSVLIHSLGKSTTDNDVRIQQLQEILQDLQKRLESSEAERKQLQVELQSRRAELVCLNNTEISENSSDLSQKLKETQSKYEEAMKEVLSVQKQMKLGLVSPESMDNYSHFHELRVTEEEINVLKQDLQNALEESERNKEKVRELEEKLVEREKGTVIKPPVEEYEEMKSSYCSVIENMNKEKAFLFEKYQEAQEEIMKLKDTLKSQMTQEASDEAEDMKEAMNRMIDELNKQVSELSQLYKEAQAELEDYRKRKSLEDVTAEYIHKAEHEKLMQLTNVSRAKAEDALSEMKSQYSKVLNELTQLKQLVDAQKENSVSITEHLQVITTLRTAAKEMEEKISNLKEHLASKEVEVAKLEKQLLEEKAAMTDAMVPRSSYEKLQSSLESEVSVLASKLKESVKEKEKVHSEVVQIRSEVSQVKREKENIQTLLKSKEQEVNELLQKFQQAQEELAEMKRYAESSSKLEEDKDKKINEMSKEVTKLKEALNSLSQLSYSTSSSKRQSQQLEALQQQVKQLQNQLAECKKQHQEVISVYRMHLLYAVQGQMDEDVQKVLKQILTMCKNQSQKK
inactive: [1] -0.019 | [2] -0.007 | [3] -0.011 | [4] -0.01 | [5] -0.004 | [6] 0.017 | [7] -0.024 | [8] 0.01 | [9] 0.024 | [10] 0.001

RBM22 (UniProt Q9NW64)
Sequence of UniProt Q9NW64 (Q9NW64 whole entry, looked up): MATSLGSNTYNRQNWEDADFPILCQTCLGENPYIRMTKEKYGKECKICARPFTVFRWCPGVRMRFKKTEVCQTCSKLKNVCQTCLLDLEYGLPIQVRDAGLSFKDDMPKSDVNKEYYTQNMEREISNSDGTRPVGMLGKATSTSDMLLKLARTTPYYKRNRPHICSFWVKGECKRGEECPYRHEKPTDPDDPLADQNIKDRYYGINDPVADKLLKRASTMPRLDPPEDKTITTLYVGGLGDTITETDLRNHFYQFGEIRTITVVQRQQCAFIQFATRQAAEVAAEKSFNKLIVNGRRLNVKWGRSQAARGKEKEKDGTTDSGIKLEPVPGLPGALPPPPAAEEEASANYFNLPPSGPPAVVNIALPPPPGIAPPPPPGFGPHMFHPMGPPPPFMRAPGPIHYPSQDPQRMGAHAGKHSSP
inactive: [1] 0.01 | [2] -0.007 | [3] -0.03 | [4] -0.044 | [5] -0.033 | [6] 0.009 | [7] -0.014 | [8] 0.043 | [9] -0.01 | [10] -0.006

RBBP7 isoform 2 (UniProt Q16576)
Sequence of UniProt Q16576 (Q16576 whole entry, looked up): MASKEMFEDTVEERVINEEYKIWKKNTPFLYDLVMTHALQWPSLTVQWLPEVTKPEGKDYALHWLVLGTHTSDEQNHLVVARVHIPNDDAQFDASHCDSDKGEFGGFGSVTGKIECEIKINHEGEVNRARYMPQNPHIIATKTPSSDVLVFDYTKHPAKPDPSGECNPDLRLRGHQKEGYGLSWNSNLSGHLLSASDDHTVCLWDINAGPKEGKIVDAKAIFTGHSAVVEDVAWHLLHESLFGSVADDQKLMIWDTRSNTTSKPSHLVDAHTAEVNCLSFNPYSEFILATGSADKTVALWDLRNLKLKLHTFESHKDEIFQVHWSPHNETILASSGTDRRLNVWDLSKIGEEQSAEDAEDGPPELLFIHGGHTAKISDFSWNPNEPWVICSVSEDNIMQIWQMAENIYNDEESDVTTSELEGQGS
inactive: [1] 0.016 | [2] 0.043 | [3] 0.062 | [4] 0.042 | [5] -0.028 | [6] -0.029 | [7] 0.011 | [8] -0.002 | [9] -0.001 | [10] 0.034

RPN2 (UniProt P04844)
Sequence of UniProt P04844 (P04844 whole entry, looked up): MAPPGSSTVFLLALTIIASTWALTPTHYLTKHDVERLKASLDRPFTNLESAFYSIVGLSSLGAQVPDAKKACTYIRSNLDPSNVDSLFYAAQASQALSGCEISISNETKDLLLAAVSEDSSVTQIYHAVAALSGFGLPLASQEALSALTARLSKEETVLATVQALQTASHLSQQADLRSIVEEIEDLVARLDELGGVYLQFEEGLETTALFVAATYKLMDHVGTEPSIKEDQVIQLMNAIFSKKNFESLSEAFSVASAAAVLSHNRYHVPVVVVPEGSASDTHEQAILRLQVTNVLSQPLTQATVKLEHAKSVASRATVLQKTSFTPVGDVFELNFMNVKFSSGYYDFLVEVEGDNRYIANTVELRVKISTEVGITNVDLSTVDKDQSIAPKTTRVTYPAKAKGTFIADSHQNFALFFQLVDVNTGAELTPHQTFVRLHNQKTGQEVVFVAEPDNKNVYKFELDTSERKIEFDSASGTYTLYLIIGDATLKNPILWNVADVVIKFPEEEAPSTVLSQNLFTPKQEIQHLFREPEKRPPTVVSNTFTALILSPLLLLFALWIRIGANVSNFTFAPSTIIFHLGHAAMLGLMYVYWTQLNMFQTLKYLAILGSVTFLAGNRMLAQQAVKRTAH
inactive: [1] -0.008 | [2] 0.014 | [3] -0.004 | [4] -0.035 | [5] -0.021 | [6] 0.008 | [7] 0.021 | [8] -0.011 | [9] -0.015 | [10] -0.017

RALA (UniProt P11233)
Sequence of UniProt P11233 (P11233 whole entry, looked up): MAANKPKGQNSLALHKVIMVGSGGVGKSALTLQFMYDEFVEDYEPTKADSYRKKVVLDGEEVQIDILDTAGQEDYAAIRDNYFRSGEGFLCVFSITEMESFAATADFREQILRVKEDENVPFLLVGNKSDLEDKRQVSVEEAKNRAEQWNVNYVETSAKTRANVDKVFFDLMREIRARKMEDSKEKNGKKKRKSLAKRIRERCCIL
inactive: [1] 0.009 | [2] -0.01 | [3] 0.006 | [4] -0.05 | [5] 0.034 | [6] -0.002 | [7] -0.001 | [8] 0.057 | [9] -0.048 | [10] -0.023

RDH10 (UniProt Q8IZV5)
inactive: [1] 0.016 | [2] -0.015 | [3] 0.04 | [4] -0.013 | [5] 0.03 | [6] -0.007 | [7] -0.033 | [8] -0.045 | [9] -0.034 | [10] -0.016

RAP1B (UniProt P61224)
Sequence of UniProt P61224 (P61224 whole entry, looked up): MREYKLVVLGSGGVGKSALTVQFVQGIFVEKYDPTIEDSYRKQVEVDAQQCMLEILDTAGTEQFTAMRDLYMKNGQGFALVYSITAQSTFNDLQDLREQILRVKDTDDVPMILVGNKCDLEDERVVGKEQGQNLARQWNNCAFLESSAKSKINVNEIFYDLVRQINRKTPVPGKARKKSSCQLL
inactive: [1] -0.024 | [2] -0.005 | [3] 0.051 | [4] -0.03 | [5] -0.014 | [6] -0.01 | [7] 0.004 | [8] 0.008 | [9] -0.017 | [10] -0.008

SAR1B (UniProt Q9Y6B6)
Sequence of UniProt Q9Y6B6 (Q9Y6B6 whole entry, looked up): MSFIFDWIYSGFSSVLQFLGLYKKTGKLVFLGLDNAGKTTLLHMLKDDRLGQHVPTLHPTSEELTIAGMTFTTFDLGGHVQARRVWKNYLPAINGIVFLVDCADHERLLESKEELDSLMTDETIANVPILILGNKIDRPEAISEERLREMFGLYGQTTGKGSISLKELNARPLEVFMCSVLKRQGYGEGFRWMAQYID
inactive: [1] 0.02 | [2] -0.094 | [3] 0.045 | [4] -0.032 | [5] 0.093 | [6] 0.154 | [7] -0.018 | [8] 0.026 | [9] -0.065 | [10] 0.077

S100A11 (UniProt P31949)
Sequence of UniProt P31949 (P31949 whole entry, looked up): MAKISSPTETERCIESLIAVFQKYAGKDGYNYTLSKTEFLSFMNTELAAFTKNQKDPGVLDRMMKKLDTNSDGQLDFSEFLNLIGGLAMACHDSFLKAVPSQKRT
inactive: [1] -0.011 | [2] -0.049 | [3] -0.009 | [4] -0.017 | [5] -0.02 | [6] -0.024 | [7] 0.003 | [8] 0.058 | [9] 0.028 | [10] 0.037
